PubChem BioAssay AID1159580 (chemical genetic matrix, 2015)
Out of some 5,500 compounds screened, about 2,000 (36%) were called active. Another 18% or so got no clear call; they are omitted. The list shows a part of the results. Values without a mark were called inactive. Cut-off read from the data, not from the text of the source: active = normalized growth mostly below about 0.91 (no sharp cut-off); inconclusive = no clear call, values can overlap the other calls; inactive = mostly above about 0.92.

Assay: chemical genetic growth profiling, strain panel (AID 1159580);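 note: tested at 20 µM; growth read once vehicle control cultures reached saturation at 30 °C; 1 = growth at the plate median or of vehicle wells; lower values mean less growth of the strain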
Conditions: S. cerevisiae deletion strains, growth OD
[1] = locus YAR019C, strain CDC15, stronger effect = lower value
[2] = locus YBL105C, strain PKC1, stronger effect = lower value
[3] = locus YBR135W, strain CKS1, stronger effect = lower value
[4] = locus YBR136W, strain MEC1, stronger effect = lower value
[5] = locus YBR160W, strain CDC28, stronger effect = lower value
[6] = locus YDL017W, strain CDC7, stronger effect = lower value
[7] = locus YDL028C, strain MPS1, stronger effect = lower value
[8] = locus YDL101C, strain DUN1, stronger effect = lower value
[9] = locus YDL108W, strain KIN28, stronger effect = lower value
[10] = locus YDL132W, strain cdc53, stronger effect = lower value
[11] = locus YDL214C, strain PRR2, stronger effect = lower value
[12] = locus YDR052C, strain DBF4, stronger effect = lower value
[13] = locus YDR054C, strain cdc34, stronger effect = lower value
[14] = locus YDR226W, strain ADK1, stronger effect = lower value
[15] = locus YDR477W, strain SNF1, stronger effect = lower value
[16] = locus YER123W, strain YCK3, stronger effect = lower value
[17] = locus YER133W, strain GLC7, stronger effect = lower value
[18] = locus YFL009W, strain cdc4, stronger effect = lower value
[19] = locus YFL029C, strain CAK1, stronger effect = lower value
[20] = locus YFR003C, strain YPI1, stronger effect = lower value
[21] = locus YFR019W, strain FAB1, stronger effect = lower value
[22] = locus YFR028C, strain CDC14, stronger effect = lower value
[23] = locus YGR040W, strain KSS1, stronger effect = lower value
[24] = locus YGR052W, strain FMP48, stronger effect = lower value
[25] = locus YGR092W, strain DBF2, stronger effect = lower value
[26] = locus YHR030C, strain SLT2, stronger effect = lower value
[27] = locus YHR079C, strain IRE1, stronger effect = lower value
[28] = locus YHR082C, strain KSP1, stronger effect = lower value
[29] = locus YHR205W, strain SCH9, stronger effect = lower value
[30] = locus YIL147C, strain SLN1, stronger effect = lower value
[31] = locus YJL095W, strain BCK1, stronger effect = lower value
[32] = locus YJL128C, strain PBS2, stronger effect = lower value
[33] = locus YJL157C, strain FAR1, stronger effect = lower value
[34] = locus YJR016C, strain ILV3, stronger effect = lower value
[35] = locus YJR066W, strain TOR1 (second series), stronger effect = lower value
[36] = locus YJR066W, strain TOR1, stronger effect = lower value
[37] = locus YKL048C, strain ELM1, stronger effect = lower value
[38] = locus YKL067W, strain YNK1, stronger effect = lower value
[39] = locus YKL101W, strain HSL1, stronger effect = lower value
[40] = locus YKL193C, strain SDS22, stronger effect = lower value
[41] = locus YKL203C, strain TOR2, stronger effect = lower value
[42] = locus YLR113W, strain HOG1, stronger effect = lower value
[43] = locus YLR133W, strain CKI1, stronger effect = lower value
[44] = locus YLR403W, strain SFP1, stronger effect = lower value
[45] = locus YML070W, strain DAK1, stronger effect = lower value
[46] = locus YMR001C, strain CDC5, stronger effect = lower value
[47] = locus YMR205C, strain PFK2 (second series), stronger effect = lower value
[48] = locus YMR277W, strain FCP1, stronger effect = lower value
[49] = locus YNL006W, strain LST8, stronger effect = lower value
[50] = locus YNL020C, strain ARK1, stronger effect = lower value
[51] = locus YNL161W, strain CBK1, stronger effect = lower value
[52] = locus YNL183C, strain NPR1, stronger effect = lower value
[53] = locus YNL207W, strain RIO2, stronger effect = lower value
[54] = locus YNL222W, strain SSU72, stronger effect = lower value
[55] = locus YNL307C, strain MCK1 (second series), stronger effect = lower value
[56] = locus YOL078W, strain AVO1, stronger effect = lower value
[57] = locus YOL136C, strain PFK27, stronger effect = lower value
[58] = locus YOR061W, strain CKA2, stronger effect = lower value
[59] = locus YOR119C, strain RIO1, stronger effect = lower value
[60] = locus YOR231W, strain MKK1, stronger effect = lower value
[61] = locus YOR329C, strain SCD5, stronger effect = lower value
[62] = locus YPL031C, strain PHO85, stronger effect = lower value
[63] = locus YPL153C, strain RAD53, stronger effect = lower value
[64] = locus YPL204W, strain HRR25, stronger effect = lower value
[65] = locus YPL209C, strain IPL1, stronger effect = lower value
[66] = locus YPL256C, strain CLN2, stronger effect = lower value
[67] = locus YPR025C, strain CCL1, stronger effect = lower value
[68] = locus YPR106W, strain ISR1, stronger effect = lower value
[69] = locus YPR111W, strain DBF20, stronger effect = lower value
[70] = strain NNK1, stronger effect = lower value
[71] = strain TSCII, stronger effect = lower value

CC(C)(C)NC(=S)N/N=C\c1cc(Br)c(O)c(Br)c1
normalized growth [1]: 0.966
normalized growth [2]: 0.969
normalized growth [3]: 0.962
normalized growth [4]: 0.965
normalized growth [5]: 0.967
normalized growth [6]: 0.966
normalized growth [7]: 0.967
normalized growth [8]: 0.959
normalized growth [9]: 0.971
normalized growth [10]: 0.955
normalized growth [11]: 0.944
normalized growth [12]: 0.971
normalized growth [13]: 0.957
normalized growth [14]: 0.946
normalized growth [15]: 0.917
normalized growth [16]: 0.917
normalized growth [17]: 0.944
normalized growth [18]: 0.962
normalized growth [19]: 0.958
normalized growth [20]: 0.971
normalized growth [21]: 0.929
normalized growth [22]: 0.952
normalized growth [23]: 0.919
normalized growth [24]: 0.968
normalized growth [25]: 0.947
normalized growth [26]: 0.768 (active)
normalized growth [27]: 0.926
normalized growth [28]: 0.922
normalized growth [29]: 0.938
normalized growth [30]: 0.971
normalized growth [31]: 0.875
normalized growth [32]: 0.976
normalized growth [33]: 0.957
normalized growth [34]: 0.955
normalized growth [35]: 0.932
normalized growth [36]: 0.864
normalized growth [37]: 0.951
normalized growth [38]: 0.945
normalized growth [39]: 0.927
normalized growth [40]: 0.959
normalized growth [41]: 0.897
normalized growth [42]: 0.896
normalized growth [43]: 0.928
normalized growth [44]: 0.92
normalized growth [45]: 0.959
normalized growth [46]: 0.965
normalized growth [47]: 0.949
normalized growth [48]: 0.97
normalized growth [49]: 0.965
normalized growth [50]: 0.929
normalized growth [51]: 0.969
normalized growth [52]: 0.87
normalized growth [53]: 0.964
normalized growth [54]: 0.963
normalized growth [55]: 0.898
normalized growth [56]: 0.961
normalized growth [57]: 0.938
normalized growth [58]: 0.921
normalized growth [59]: 0.932
normalized growth [60]: 0.956
normalized growth [61]: 0.969
normalized growth [62]: 0.92
normalized growth [63]: 0.953
normalized growth [64]: 0.904
normalized growth [65]: 0.966
normalized growth [66]: 0.902
normalized growth [67]: 0.966
normalized growth [68]: 0.957
normalized growth [69]: 0.955
normalized growth [70]: 0.959
normalized growth [71]: 0.965

CNC(=S)N/N=C\c1cc(Br)cc(Br)c1O
normalized growth (locus YAL013W, strain DEP1, stronger effect = lower value): 0.794 (active)
normalized growth (locus YBR229C, strain ROT2, stronger effect = lower value): 0.919 (active)
normalized growth (locus YCL061C, strain MRC1, stronger effect = lower value): 0.861 (active)
normalized growth [8]: 0.912
normalized growth (locus YDL134C, strain PPH21, stronger effect = lower value): 0.537 (active)
normalized growth (locus YDR150W, strain NUM1, stronger effect = lower value): 0.755 (active)
normalized growth (locus YEL061C, strain CIN8, stronger effect = lower value): 0.463 (active)
normalized growth (locus YGR078C, strain PAC10, stronger effect = lower value): 0.912 (active)
normalized growth (locus YGR229C, strain SMI1, stronger effect = lower value): 0.813 (active)
normalized growth [26]: 0.237 (active)
normalized growth (locus YHR087W, strain rtc3, stronger effect = lower value): 0.944
normalized growth (locus YJR043C, strain POL32, stronger effect = lower value): 0.814 (active)
normalized growth (locus YJR075W, strain HOC1, stronger effect = lower value): 0.847 (active)
normalized growth (locus YKL190W, strain CNB1, stronger effect = lower value): 0.36 (active)
normalized growth (locus YLR039C, strain RIC1, stronger effect = lower value): 0.155 (active)
normalized growth (locus YLR058C, strain SHM2 (second series), stronger effect = lower value): 1
normalized growth (locus YLR085C, strain ARP6, stronger effect = lower value): 0.139 (active)
normalized growth (locus YLR262C, strain YPT6, stronger effect = lower value): 0.15 (active)
normalized growth (locus YML094W, strain GIM5, stronger effect = lower value): 0.586 (active)
normalized growth (locus YMR219W, strain ESC1, stronger effect = lower value): 0.956
normalized growth (locus YMR263W, strain SAP30, stronger effect = lower value): 0.743 (active)
normalized growth (locus YMR307W, strain GAS1, stronger effect = lower value): 0.252 (active)
normalized growth (locus YNL153C, strain GIM3, stronger effect = lower value): 0.875 (active)
normalized growth (locus YNL298W, strain CLA4 (second series), stronger effect = lower value): 0.311 (active)
normalized growth (locus YNL322C, strain KRE1, stronger effect = lower value): 0.817 (active)
normalized growth (locus YNR030W, strain Alg12, stronger effect = lower value): 0.274 (active)
normalized growth (locus YPL055C, strain LGE1, stronger effect = lower value): 0.485 (active)
normalized growth (locus YPL241C, strain CIN2, stronger effect = lower value): 0.522 (active)
normalized growth (locus YPR135W, strain CTF4, stronger effect = lower value): 0.334 (active)

Cc1cc(Br)c(O)c(/C=N\NC(=S)NC(C)(C)C)c1
normalized growth [1]: 0.98
normalized growth [2]: 0.987
normalized growth [3]: 0.971
normalized growth [4]: 0.981
normalized growth [5]: 0.978
normalized growth [6]: 0.972
normalized growth [7]: 0.972
normalized growth [8]: 0.993
normalized growth [9]: 0.969
normalized growth [10]: 0.984
normalized growth [11]: 0.922
normalized growth [12]: 0.982
normalized growth [13]: 0.98
normalized growth [14]: 0.965
normalized growth [15]: 0.91
normalized growth [16]: 0.894
normalized growth [17]: 0.879
normalized growth [18]: 0.981
normalized growth [19]: 0.973
normalized growth [20]: 0.976
normalized growth [21]: 0.959
normalized growth [22]: 0.975
normalized growth [23]: 0.893
normalized growth [24]: 0.883
normalized growth [25]: 0.823
normalized growth [26]: 0.752 (active)
normalized growth [27]: 0.872
normalized growth [28]: 0.97
normalized growth [29]: 0.942
normalized growth [30]: 0.981
normalized growth [31]: 0.875
normalized growth [32]: 0.952
normalized growth [33]: 0.911
normalized growth [34]: 0.99
normalized growth [35]: 0.839
normalized growth [36]: 0.899
normalized growth [37]: 0.973
normalized growth [38]: 0.934
normalized growth [39]: 0.914
normalized growth [40]: 0.98
normalized growth [41]: 0.914
normalized growth [42]: 0.782 (active)
normalized growth [43]: 0.917
normalized growth [44]: 0.857
normalized growth [45]: 0.917
normalized growth [46]: 0.975
normalized growth [47]: 0.944
normalized growth [48]: 0.98
normalized growth [49]: 0.98
normalized growth [50]: 0.903
normalized growth [51]: 0.975
normalized growth [52]: 0.848
normalized growth [53]: 0.976
normalized growth [54]: 0.988
normalized growth [55]: 0.893
normalized growth [56]: 0.982
normalized growth [57]: 0.947
normalized growth [58]: 0.91
normalized growth [59]: 0.967
normalized growth [60]: 0.874
normalized growth [61]: 0.988
normalized growth [62]: 0.876
normalized growth [63]: 0.906
normalized growth [64]: 0.884
normalized growth [65]: 0.981
normalized growth [66]: 0.838 (active)
normalized growth [67]: 0.975
normalized growth [68]: 0.987
normalized growth [69]: 0.985
normalized growth [70]: 0.982
normalized growth [71]: 0.984
